KCNQ2 block: inhibitors of rat KCNQ2 potassium channel | CHO-K1 KCNQ2, FluxOR thallium flux, 20 min; stronger effect = lower value | B-score at 10 µM | 310,000 compounds, 1.1% hits | AID 2156;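 active means fluorescence ratio B-score at most minus 3 library SDs, with starting brightness B-score within 2 library SDs, cut at about -5.5 in these data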
KCNQ2 enhance: enhances the rat KCNQ2 potassium channel; O88943; CHO-K1 KCNQ2, FluxOR thallium flux fluorescence; stronger effect = higher value; B-score at 10 µM; 310,000 compounds, 0.54% hits; AID 2239;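 active means fluorescence ratio B-score at least 3 SD of library B-scores, with initial fluorescence B-score within 3 of them, cut at about 5.3 in these data; same plate scores as AID 2156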;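 further: B-score of peak minus minimum over baseline fluorescence ratio after K+ and Tl+ stimulus; positive B-score means potentiation of KCNQ2 with more thallium influx and brighter signal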
* hit, by the source's call; i = inactive; · = no result shown. Most compounds without a hit are left out; they make up all but 1.6% or so of the library.

SMILES	KCNQ2 block	KCNQ2 enhance
COCCn1c(SCC(=O)N2CCCc3ccccc32)nc2c(c1=O)SC(C)C2 (centres undefined)	i	·
CN(C)CCN1C(=O)c2oc3ccc(Cl)cc3c(=O)c2C1c1cccc(Br)c1 (centres undefined)	-6.28*	-6.28
N#CC1(C#N)CC(C=O)=C(N)C1(C#N)CC(=O)C12CC3CC(CC(C3)C1)C2 (centres undefined)	i	·
CC(=O)/C(CN1CCCCC1)=N\O	i	·
Cc1nc(C)n(CC(C)C(=O)N2CCN(S(=O)(=O)c3ccccc3)CC2)n1 (centres undefined)	i	0.05
C=CCN1C(=O)[C@@H]2Cc3c([nH]c4ccccc34)C(c3cc(OC)c(OC)c(OC)c3)N2C1=S (some centres undefined)	-6.12*	-6.12
O=C(CSc1nnc(-c2cccnc2)o1)Nc1ccccc1F	i	·
CCOc1ccc(OCC(O)CNC2CCN(Cc3ccccc3)CC2)cc1 (centres undefined)	i	0.8
CCOc1ccccc1N1CCN(C(=O)c2cc3cc(OC)ccc3[nH]2)CC1	i	0.37
S=C(NCc1ccccc1)NC1CCCCC1	i	1.26
O=S(=O)(c1cc(F)ccc1F)N1CCC2(CC1)OCCO2	i	·
c1ccc(CN2CCN(c3ncnc4c3[nH]c3ccccc34)CC2)cc1	-8.09*	-8.09
O=S(=O)(N/N=C/c1ccc(Cl)cc1)c1ccc(Cc2ncc(C(F)(F)F)cc2Cl)s1	-6.15*	-6.15
COc1ccc(OC)c(C(=O)NC(CC(N)=O)c2ccc(NC(C)C)c([N+](=O)[O-])c2)c1 (centres undefined)	-9.64*	-9.64
CN(C)c1ccc(/C=N/N2C(=S)SC(C)(C)C2N(O)C(=O)Nc2ccc([N+](=O)[O-])cc2)cc1 (centres undefined)	-6.81*	-6.81
O=C(COc1ccc(Cl)cc1)N1CCN(C(=O)c2ccccc2F)CC1	i	·
COc1cc2cc(C(c3nnnn3C3CCCC3)N3CCCCCC3)c(=O)[nH]c2cc1OC (centres undefined)	-10.8*	-10.8
O=c1cc(Cl)[nH]c(=O)n1Cc1ccccc1	i	1.12
O=c1ccc(N=Nc2ccccc2)ccc1O	i	19.2*
O=C(CCc1nc2ccccc2c(=O)[nH]1)N1CCN(S(=O)(=O)c2ccc(Cl)c(C(F)(F)F)c2)CC1	i	0.38
Cc1ccc(NC(=O)CCOc2ccccc2C)cc1C	i	0.5
O=C(CN1C(=O)NC2(CCCCC2)C1=O)Nc1ccccc1N1CCCC1	i	·
COc1cccc(OCc2nnc(SCC(=O)NCc3ccco3)n2CCc2ccccc2)c1	-6.82*	-6.82
CCCCNC(=O)CNC(=S)N(Cc1ccccc1F)C1CCCCC1	-6.85*	-6.85
O=c1[nH]c(-c2ccccc2)cs1	i	0.01
SMILES	KCNQ2 block	KCNQ2 enhance
Cc1ccsc1CN(C(=O)c1ccc([N+](=O)[O-])cc1)C1CCS(=O)(=O)C1 (centres undefined)	i	·
O=C(NC(c1ccccc1)c1ccccc1)N1CCOCC1	i	·
NS(=O)(=O)c1cccc(NC(=O)CNC(=O)CC23CC4CC(CC(C4)C2)C3)c1	i	1.42
Cc1cccc(-c2cc(C(=O)Nc3ccc4c(c3)OCCO4)c3ccccc3n2)c1	i	·
CN(C)c1nnnn1Cc1ccccc1	i	·
COc1ccccc1OC(C)C(=O)Nc1ccc(S(=O)(=O)N2CCN(C)CC2)cc1 (centres undefined)	i	·
CC(C)N(Cc1nc(-c2ccc(Cl)cc2)no1)C(=O)CCC1CCCC1	-6.15*	-6.15
O=C(NC(=S)Nc1cccc2c(O)cccc12)c1ccco1	i	0.76
COc1ccc(C(CNC(=O)c2ccc3c(c2)C(=O)N(CCC(C)C)C3=O)N2CCOCC2)cc1 (centres undefined)	-5.75*	-5.75
COc1ccc(CCNc2ncnc3[nH]ncc23)cc1OC	i	·
CCOc1ccccc1NC(=O)C(OC(=O)c1ccc(O)cc1)c1ccccc1 (centres undefined)	i	·
N#CCSCC(=O)Nc1ccc(Cl)cc1	i	0.01
COc1ccccc1C(=O)COC(=O)CN1C(=O)C2CC=CCC2C1=O (centres undefined)	i	1.41
CC(=O)Nc1ccc(OS(=O)(=O)c2ccc([N+](=O)[O-])cc2)cc1	i	·
CCN1C(=O)[C@@H]2[C@H](C1=O)[C@@H]1CC(C(=O)OC)=C[C@@H](C(=O)OC)C3C1=C(C(=O)C3(CC)CC)[C@@H]2C (some centres undefined)	i	0.94
COc1cc(/C=C/c2ccc3cccc(OC)c3n2)c(OC(C)=O)c([N+](=O)[O-])c1	-5.57*	-5.57
Cn1c(=O)c2c(nc(CN3CCc4ccccc4C3)n2Cc2ccc(F)cc2)n(C)c1=O	i	·
Cc1ccc(CNC(=S)NC2CCC(C(C)(C)C)CC2)cc1 (centres undefined)	-6.86*	-6.86
COc1ccc(Cn2nnnc2C(c2cc3cccc(C)c3[nH]c2=O)N2CCOCC2)cc1 (centres undefined)	i	·
